Assay [1] is described as follows: inhibitors of TNFa-induced NFkB p65 translocation, primary screen, imaging, HUVEC, MLSMR starter and 10KST1 sets (AID 438;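 active = inhibition above 20% together with a positive visual image hit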;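 note: compound added about 3h40 before a 20 min TNFalpha stimulation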;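 for inhibition: signal is the nuclear over cytoplasmic p65 intensity ratio per well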). To be noted: HUVEC TNFa-induced p65 nuclear translocation; cell count: measured here: nuclei count (cytotoxicity indicator), at 2.08 µM; inhibition: at 2 µM, stronger effect = higher value, 0% TNFa-plus-vehicle, 100% no-TNFa wells.
Assay [2] can be described thus: inhibitors of mutant huntingtin aggregation, primary screen, imaging, exon1htt(103Q)mCFP cells, high-content imaging (AID 483;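 active = visual image review flags a hit and inhibition of aggregation exceeds 20%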;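 note: compound exposure lasted 3 days before fixation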;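 for nuclei count: percent of the per-plate median nuclei count of sample wells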). To be noted: exon1htt(103Q)mCFP cell line, aggregate imaging, at 2 µM; inhibition of aggregation: stronger effect = higher value; nuclei count: measured here: cell count, toxicity.
A short description of assay [3]: inhibitors of E-selectin induction by TNFa, primary screen, imaging, HUVEC, immunofluorescence, MLSMR starter and 10KST1 sets (AID 487).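 For inhibition: signal is fraction of cell area covered by stained E-selectin grains.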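 For nuclei count: 100% = median nuclei count of all wells on the same plate.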 To be noted: HUVEC TNFalpha-induced E-selectin immunofluorescence imaging, at 2 µM; inhibition: stronger effect = higher value; nuclei count: measured here: cell number, toxicity.
Assay [4] addresses Voltage-gated potassium channel subunit beta-2 (Rattus norvegicus) (UniProt P62483). Briefly: KvBeta enzyme negative modulators, primary screen, biochemical, NADPH fluorescence (AID 622;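 active = fluorescence slope higher than the sample average by over 3 SD, cut at about -0.22 in these data, passing the limit was not always enough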;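 note: slope of raw intensity against log time taken from 70 to 1610 s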). To be noted: recombinant KvBeta, 4-cyanobenzaldehyde reduction, at 10 µM, stronger effect = higher value.
Assay [5] shares this target. Description: KvBeta positive modulators, primary screen, biochemical, NADPH fluorescence (AID 623;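 active = NADPH fluorescence slope more negative than the mean of all samples by about 3 SD, 99.7% confidence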;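 note: fluorescence intensity change per second fitted from 20 to 320 s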). To be noted: Recombinant KvBeta, NADPH fluorescence decrease slope, 10 min; at 10 µM; stronger effect = lower value.
Assay [6] has as its target Alpha-2C adrenergic receptor (Homo sapiens) (UniProt P18825). Briefly: modulators of alpha2C/GIRK thallium flux, primary screen, cell-based, HEK293 alpha2C/GIRK1/2 (AID 624;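 active = fluorescence slope after compound addition differing from the mean of all screened samples at 99.7% confidence, in either direction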;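 note: slope of fluorescence ratio to pre-addition baseline per second over 15 to 24 s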). To be noted: thallium flux BTC fluorescence, at 10 µM, actives lie on both sides.
Assay [7] is described as follows: inhibitors of Sendai virus-induced IRF3 signaling, primary screen, TLR/RLR signaling modifier project, cell-based, Sendai virus stimulus, luciferase, 10K MLSCN set (AID 602276;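 active = inhibition at or above 50% at 10 µM; inactive = inhibition below 50%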;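 note: firefly luciferase from ISG56 promoter only with Renilla not read in this screen; 0% = Sendai virus plus DMSO and 100% = medium plus DMSO without virus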). To be noted: HEK293 RL24 IRF3 luciferase reporter, at 10 µM, stronger effect = higher value.
Assay [8] is described as follows: inhibitors of poly I:C-induced TLR3 signaling, primary screen, cell-based, poly I:C stimulus, luciferase, 10K MLSCN set (AID 602277;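 active = inhibition of the reporter signal at or above 50%; inactive = inhibition below 50%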). To be noted: HEK293-TLR3 RL24 IRF3 luciferase reporter, at 10 µM, stronger effect = higher value.

SMILES strings stand for the structures. The source made the active and inactive calls.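 Rule for the calls, unless noted: active = visually confirmed hit in the image check and inhibition above 20%; inconclusive = visually confirmed hit but inhibition not above 20%; inactive = no visual hit in the image check.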

Chain of Alpha-2C adrenergic receptor (Homo sapiens) (P18825 whole entry, looked up): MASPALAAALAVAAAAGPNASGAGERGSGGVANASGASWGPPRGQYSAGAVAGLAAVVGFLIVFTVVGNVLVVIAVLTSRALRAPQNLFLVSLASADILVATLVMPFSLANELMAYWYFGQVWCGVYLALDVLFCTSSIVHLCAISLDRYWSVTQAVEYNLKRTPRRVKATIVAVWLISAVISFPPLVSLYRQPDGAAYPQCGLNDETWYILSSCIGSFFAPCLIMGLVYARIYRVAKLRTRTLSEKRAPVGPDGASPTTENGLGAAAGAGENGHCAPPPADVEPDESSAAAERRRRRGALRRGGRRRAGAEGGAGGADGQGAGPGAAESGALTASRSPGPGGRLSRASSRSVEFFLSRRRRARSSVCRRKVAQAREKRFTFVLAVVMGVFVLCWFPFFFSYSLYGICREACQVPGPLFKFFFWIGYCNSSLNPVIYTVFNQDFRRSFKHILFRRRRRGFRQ
Chain of Voltage-gated potassium channel subunit beta-2 (Rattus norvegicus) (P62483 whole entry, looked up): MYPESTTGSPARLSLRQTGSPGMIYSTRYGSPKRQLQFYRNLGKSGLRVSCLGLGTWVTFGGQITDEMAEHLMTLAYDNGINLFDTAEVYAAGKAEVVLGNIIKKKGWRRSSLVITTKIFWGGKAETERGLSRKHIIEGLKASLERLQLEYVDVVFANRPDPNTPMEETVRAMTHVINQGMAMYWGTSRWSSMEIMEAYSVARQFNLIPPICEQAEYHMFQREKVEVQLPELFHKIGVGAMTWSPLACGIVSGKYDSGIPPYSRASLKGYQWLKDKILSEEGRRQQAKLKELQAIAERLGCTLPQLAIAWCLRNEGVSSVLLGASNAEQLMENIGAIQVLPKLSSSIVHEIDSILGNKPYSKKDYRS

As a reminder, the inhibition is the drop in the measured response relative to a control, in per cent. For `c1ccc(-n2cnc3cc(NCc4ccccn4)ccc32)cc1`, in assay [1], the cell count is 469. In addition, the inhibition was -5.7% (inactive) in assay [1], -28.1% (inactive) in assay [3], 20.8% (inactive) in assay [7] and -8.3% (inactive) in assay [8]. Moreover, the inhibition of aggregation in assay [2] was 25.1% (inactive). Further, the nuclei count in assay [2] is 102%; in assay [3], 183%. Besides, the fluorescence slope in assay [4] was -0.596 (inactive). The NADPH fluorescence slope in assay [5] is -4.4e-05 (inactive). Besides, the slope in assay [6] was 0.00529 (inactive).

Regarding `O=C(COC(=O)c1cccc(S(=O)(=O)N2CCc3ccccc32)c1)NC1CCS(=O)(=O)C1` (centres undefined), in assay [1], the cell count came to 611. Besides, the inhibition in assay [1] was 8.9% (inactive); in assay [3], -104% (inactive); in assay [7], 3.1% (inactive); in assay [8] it was 12.9% (inactive). Besides, the inhibition of aggregation in assay [2] was -6.2% (inactive). Further, the nuclei count in assay [2] came out at 125%; in assay [3] it was 111%. The fluorescence slope in assay [4] was -0.283 (inactive). Moreover, the NADPH fluorescence slope in assay [5] is -7.3e-05 (inactive). Further, the slope in assay [6] was 0.00577 (inactive).

For the compound `O=C1CCn2nc(-c3ccc(Cl)cc3)cc2N1`, the cell count in assay [1] worked out at 557. Further, the inhibition in assay [1] was -0.5% (inactive); in assay [3], -66.1% (inactive); in assay [7], -20.1% (inactive); in assay [8] it was -53% (inactive). Moreover, the inhibition of aggregation in assay [2] is -106% (inactive). For the same compound, the nuclei count in assay [2] is 1.2%; in assay [3], 118%. Also, the fluorescence slope in assay [4] is -0.601 (inactive). The NADPH fluorescence slope in assay [5] is -3.8e-05 (inactive). Also, the slope in assay [6] was 0.00658 (inactive).

`CCOc1ccccc1OCC(=O)NCc1ccco1`: the cell count in assay [1] turned out to be 375. The inhibition is -3.4% (inactive) in assay [1], -16.4% (inactive) in assay [3], 11.5% (inactive) in assay [7] and 9.81% (inactive) in assay [8]. Further, the inhibition of aggregation in assay [2] was 2.9% (inactive). In addition, the nuclei count was found to be 101% in assay [2] and 92% in assay [3]. In addition, the fluorescence slope in assay [4] was -0.409 (inactive). Besides, in assay [5], the NADPH fluorescence slope was -4.3e-05 (inactive). Also, the slope in assay [6] is 0.00437 (inactive).

`Cc1nn(C)c(C)c1NC(=O)CCSc1nc(-c2ccco2)cc(C(F)(F)F)n1`: the cell count in assay [1] came out at 491. For the same compound, the inhibition in assay [1] was -2.2% (inactive); in assay [3], 23.6% (inactive); in assay [7], 4.67% (inactive); in assay [8], -10.1% (inactive). The inhibition of aggregation in assay [2] was 10.3% (inactive). The nuclei count in assay [2] is 108%; in assay [3] it was 100%. The fluorescence slope in assay [4] was -0.432 (inactive). In addition, the NADPH fluorescence slope in assay [5] was -6.1e-05 (inactive). Also, the slope in assay [6] was 0.00599 (inactive).

For `N#CC(C(=O)c1ccco1)c1ccccn1` (centres undefined), in assay [1], the cell count was 699. In addition, the inhibition was 2.8% (inactive) in assay [1], 43.2% (inactive) in assay [3], -8.81% (inactive) in assay [7] and -54% (inactive) in assay [8]. Also, the inhibition of aggregation in assay [2] is -5.3% (inactive). Also, the nuclei count in assay [2] is 108%; in assay [3], 94.7%. The fluorescence slope in assay [4] was -0.367 (inactive). Besides, the NADPH fluorescence slope in assay [5] was -2e-05 (inactive). Also, the slope in assay [6] was 0.00116 (inactive).

`O=C(C1CCCN(S(=O)(=O)c2cccs2)C1)N1CCc2ccccc2C1` (centres undefined): the cell count in assay [1] is 668. Further, the inhibition in assay [1] is -3.6% (inactive); in assay [3] it was -53.2% (inactive); in assay [7], 13.1% (inactive); in assay [8], 14.2% (inactive). Moreover, the inhibition of aggregation in assay [2] was -29.8% (inactive). Also, the results for the nuclei count in assay [2] and in assay [3] were 119% and 109%, respectively. Besides, in assay [4], the fluorescence slope is -0.586 (inactive). For the same compound, the NADPH fluorescence slope in assay [5] was -5.1e-05 (inactive). In addition, the slope in assay [6] was 0.0027 (inactive).

On to `O=C(COC(=O)CCC1CCCC1)Nc1ccc(Cl)cn1`, for which, in assay [1], the cell count was 429. Besides, the inhibition in assay [1] was -4.8% (inactive); in assay [3] it was -27.8% (inactive); in assay [7], -6.45% (inactive); in assay [8], 3.24% (inactive). The inhibition of aggregation in assay [2] is -13.9% (inactive). In addition, the nuclei count was 115% in assay [2] and 108% in assay [3]. Also, in assay [4], the fluorescence slope is -0.345 (inactive). In addition, in assay [5], the NADPH fluorescence slope was -5.6e-05 (inactive). For the same compound, the slope in assay [6] is 0.00786 (inactive).

As to `O=S(=O)(NCC(c1cccnc1)N1CCN(c2ccccc2)CC1)c1cc(F)ccc1F` (centres undefined), the cell count in assay [1] was determined as 524. For the same compound, the inhibition is -6.2% (inactive) in assay [1], -75.8% (inactive) in assay [3], 21.7% (inactive) in assay [7] and 20.8% (inactive) in assay [8]. Besides, the inhibition of aggregation in assay [2] is 9% (inactive). In addition, the nuclei count in assay [2] was found to be 51.3%; in assay [3], 115%. The fluorescence slope in assay [4] was -0.508 (inactive). In addition, in assay [5], the NADPH fluorescence slope is 5.2e-05 (inactive). Besides, in assay [6], the slope was 0.00657 (inactive).

`O=S(=O)(NC1CCCC1)c1ccc(S(=O)(=O)N2CCc3ccccc32)cc1`: in assay [1], the cell count turned out to be 395. The inhibition was 0% (inactive) in assay [1], -13.9% (inactive) in assay [3], 5.42% (inactive) in assay [7] and -11.7% (inactive) in assay [8]. Also, in assay [2], the inhibition of aggregation was 8.6% (inactive). Also, the figures for the nuclei count in assay [2] and in assay [3] were 102% and 97.5%, respectively. For the same compound, in assay [4], the fluorescence slope is -0.589 (inactive). The NADPH fluorescence slope in assay [5] was -1.9e-05 (inactive). In assay [6], the slope was 0.00513 (inactive).

Regarding `COc1cccc(-c2nnc(NC(=O)c3ccccc3Br)o2)c1`, the cell count in assay [1] was 718. For the same compound, the inhibition is -6.9% (inactive) in assay [1], -17.4% (inactive) in assay [3], 4.13% (inactive) in assay [7] and 17.2% (inactive) in assay [8]. Besides, in assay [2], the inhibition of aggregation is -5.7% (inactive). Also, the nuclei count in assay [2] was 110%; in assay [3], 117%. In assay [4], the fluorescence slope was -0.421 (inactive). Moreover, the NADPH fluorescence slope in assay [5] is -3.3e-05 (inactive). In assay [6], the slope is 0.00691 (inactive).

Turning to `O=C(CCSc1nccn1Cc1ccccc1)N1CCOCC1`, the cell count in assay [1] was determined as 447. In addition, the inhibition in assay [1] is -6.8% (inactive); in assay [3] it was -7.8% (inactive); in assay [7], 1.9% (inactive); in assay [8], -9.28% (inactive). In addition, the inhibition of aggregation in assay [2] was -9.1% (inactive). Further, the nuclei count stood at 93.1% in assay [2] and 80.8% in assay [3]. Further, the fluorescence slope in assay [4] was -0.524 (inactive). The NADPH fluorescence slope in assay [5] was -5.2e-05 (inactive). For the same compound, the slope in assay [6] was 0.00524 (inactive).

In the case of `O=C(C(c1ccccc1)c1ccccc1)N1CCN(Cc2ccccn2)CC1`, the cell count in assay [1] turned out to be 357. The inhibition is -7.5% (inactive) in assay [1], -11.4% (inactive) in assay [3], 5.9% (inactive) in assay [7] and 18.2% (inactive) in assay [8]. Further, in assay [2], the inhibition of aggregation is 3.4% (inactive). Also, the nuclei count in assay [2] is 98.4%; in assay [3], 107%. Further, the fluorescence slope in assay [4] is -0.369 (inactive). In addition, the NADPH fluorescence slope in assay [5] is -1.3e-05 (inactive). The slope in assay [6] was 0.00484 (inactive).

Take `O=C(c1ccc(CNS(=O)(=O)c2cccc(C(F)(F)F)c2)cc1)N1CCOCC1`: the cell count in assay [1] was found to be 237. Moreover, the inhibition was 11.8% (inactive) in assay [1], 14.7% (inactive) in assay [3], 14.8% (inactive) in assay [7] and 16.9% (inactive) in assay [8]. Also, the inhibition of aggregation in assay [2] is -1.6% (inactive). For the same compound, the nuclei count in assay [2] worked out at 80%; in assay [3], 97.4%. For the same compound, in assay [4], the fluorescence slope is -0.387 (inactive). Besides, in assay [5], the NADPH fluorescence slope is -3.8e-05 (inactive). In addition, the slope in assay [6] is 0.00478 (inactive).

These data come from PubChem BioAssay.
